Experimental data: PubChem BioAssay AID624202 (National Center for Advancing Translational Sciences (NCATS), 2012)
The whole screen tested about 380,000 compounds, of which about 4,000 (1.1%) were called active. About 3% were inconclusive and are not listed. Calls follow the shape of the dose curve; as a rule, active = well fitted activation curve with a large enough effect; inconclusive = small, poorly fitted or top-dose-only effect; inactive = no such curve, though single readings can be large or run the other way. Only a selection was taken, and actives are over-represented in it overall.

Experiment: qHTS Assay to Identify Small Molecule Activators of BRCA1 Expression; also: nearly all actives have a fitted effect of over 80% in size
Settings: MCF7-BRCA1-FFLuc reporter, luminescence, 48 h; series mostly up to 46.1 µM
How it was run: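 First, MCF7-BRCA1-FFLuc cells (2000/well) attach for 2 h; next, compounds are pin-added and incubated 48 h at 37 °C; finally, luciferase reagent is added and luminescence read after 15 min.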
Potency is read from the fitted curve at half-maximal effect.

Potency, inactive:
COc1cccc(C(O)c2nc(-c3ccc(C)c(C)c3)cs2)c1 (stereo unspecified)
CCc1ccc(C(=O)CC2(O)C(=O)N(CCc3ccccc3)c3ccc(Br)cc32)cc1 (stereo unspecified)
Cn1c(=O)nc2n(-c3ccc(Br)cc3)c3cccc(Cl)c3cc-2c1=O
COc1ccc(S(=O)(=O)Nc2cccc3cccnc23)c(N)c1
CN(CCC#N)c1ccc(C=O)cc1
CCc1ccccc1NC(=O)Cc1ccc(NC(=O)N2CCCCc3ccccc32)cc1
CCOc1ccc(CNC(=O)c2ccc3c(c2)nnn3C2CCCC2)cc1
Cc1ccccc1-c1nnn(CC(=O)c2ccc(S(=O)(=O)N3CCCC3)cc2)n1
c1ccc(-c2c[nH]c(-c3ccccc3)c2)cc1
O=c1cc(COc2cccc(C(F)(F)F)c2)nc2sc3c(n12)CCCC3
COc1cc(OC)cc(-c2nc3nc(C)c(CCC(=O)Nc4ccc(C)cc4)c(C)n3n2)c1
CCCNC(=O)c1ccc(Cn2c(SCC(N)=O)nc3ccccc3c2=O)cc1
COc1ccc(NC(=O)c2ccc3nc(C(C)C)oc3c2)cc1OC
O=C(c1[nH]ncc1-c1ccc(Cl)cc1)C1CO1 (stereo unspecified)
CC(C)(C)c1ccc(Oc2ccc(N)cc2)cc1
COc1cccc(N2CCN(S(=O)(=O)c3cc(Br)cc4c3N(C(=O)C3CC3)CC4)CC2)c1
CC(Nc1ccc(-c2nc(-c3ccco3)no2)cc1[N+](=O)[O-])c1ccccc1 (stereo unspecified)
CCOC(=O)CSc1nnc(CNc2ccc(F)cc2)o1
COC(=O)c1ccc(C2C(C(=O)Nc3ccccc3)=C(C)Nc3nc4ccccc4n32)cc1 (stereo unspecified)
Cn1cc(S(=O)(=O)N2CCCCCC2)cc1C(=O)N1CCN(c2ccc(F)cc2)CC1
Cc1cc(C(=O)COc2ccc(Br)cc2F)c(C)n1C1CC1
CCOC(=O)CSc1nnc(CNC(=O)c2cccs2)n1-c1ccccc1
Cc1cc(N2CCN(c3cccc(C(F)(F)F)c3)CC2)n2nc(-c3ccccc3)nc2n1
CC(C)c1ccc2oc(-c3cc(NC(=O)c4cccs4)ccc3Cl)nc2c1
O=C(CCn1c(=O)c2ccccc2n(Cc2ccc(Cl)cc2)c1=O)NCc1ccc2c(c1)OCO2
O=C(Nc1ccc(Br)cc1)c1ccc(Br)c(S(=O)(=O)NCc2ccccc2)c1
CCOc1ccccc1NC(=O)C1=C(C)Nc2ncnn2C1c1ccc(NC(C)=O)cc1 (stereo unspecified)
Cc1cc2c(cc1C)C(c1cccc(OC(C)C)c1)CC(=O)N2 (stereo unspecified)
COc1ccc(S(=O)(=O)n2nc(C)c(S(=O)(=O)N3CCCCCC3)c2C)cc1
CCc1nn(CCCC(=O)NCc2ccccc2OC)c(=O)c2cc3occc3n12
Oc1ccc(Br)cc1C1C=C(c2ccc3c(c2)OCO3)NC(c2ccc(Cl)cc2)N1 (stereo unspecified)
CCOC(=O)C(Cc1ccccc1)NC(=O)CCc1c(C)nc2c(c(C)nn2-c2ccc(C)c(C)c2)c1C (stereo unspecified)
C/C=C/NNC(=O)Cc1ccc(OC)cc1
CC(C)C(=O)Nc1nnc(Sc2ccc(N(C)C)cc2)s1
O=C(COc1ccccc1)OCc1cc(=O)n2nc(-c3cccs3)sc2n1
CCCN(C(=O)Cn1cc(S(=O)(=O)N2CCN(c3ccccc3F)CC2)c2ccccc2c1=O)c1cccc(C)c1
CC1(C)CCc2cc(S(=O)(=O)N3CCN(c4nc(-c5cccs5)nc5ccccc45)CC3)ccc2O1
O=C(Nc1ccccc1C(F)(F)F)c1nc(S(=O)(=O)Cc2ccccc2F)ncc1Cl
CC(=O)c1ccc(NC(=O)c2nc3nc(C)cc(C(F)F)n3n2)cc1
O=C(COC(=O)c1ccccn1)NNC(=O)c1ccc([N+](=O)[O-])cc1
CCOc1ccc(NC(=O)Nc2ccc(N(C)C(C)=O)cc2)cc1
Cc1ccc(C(=O)OC(C)CN2CCOCC2)cc1 (stereo unspecified)
CC1(C)CC(=O)c2cc(C(=O)NCc3ccccc3)c(=O)[nH]c2C1
COc1ccc(Cl)cc1NC(=O)Cn1c(=O)c2ccccc2n2nncc12
COCCNC(=O)c1ccc2c(c1)N=C(C)c1cc(C)ccc1S2
Cc1cccc(NC(=O)Cn2c(=O)n(CCC(C)C)c(=O)c3cccnc32)c1
COc1ccccc1CNc1ccc(-c2nc(-c3ccccc3C)no2)cc1[N+](=O)[O-]
CSCCC(NC(=O)c1ccco1)C(=O)Nc1cc(C)ccn1 (stereo unspecified)
COc1ccc(CCNC(=O)CCCCn2c(=O)c3ccccc3n(Cc3ccccc3)c2=O)cc1OC
CCOc1ccc(OCC)c(NC(=O)c2c(C)nn(-c3ccccc3)c2-n2cccc2)c1
Cc1cc(NC(=O)Nc2c[nH]c(=O)[nH]c2=O)ccc1Br
O=C(Nc1nnc(SCc2c(Cl)cccc2Cl)s1)C1CCCO1 (stereo unspecified)
CC(=O)Nc1ccc(S(=O)(=O)N2CCN(c3ccccc3)CC2)cc1
OCCNc1ncnc2oc(-c3ccco3)c(-c3ccco3)c12
Cc1cc(NC(=O)CC(C)C)cc(-c2nc3ncccc3o2)c1O
CCc1nnc(NC(=O)[C@@H](NC(=O)c2cccc(C)c2)C(C)C)s1
Cc1cccc(C(=O)OC(C)CN2CCCC2)c1 (stereo unspecified)
CN(c1ccccc1)S(=O)(=O)c1ccc(C(=O)NCCc2ccccc2)cc1
CCCNC(=O)C1CC(=O)N(c2ccc(OCC(=O)Nc3cccc(C)c3C)cc2)C1 (stereo unspecified)
CCc1nn(CC(=O)NCC(C)c2ccccc2)c(=O)c2cc3occc3n12 (stereo unspecified)
O=C(CN1CCCCCC1)Nc1ccc(Br)cc1[N+](=O)[O-]
CCS(=O)(=O)N1CCc2cc(C(=O)NCc3ccc(C)cc3)ccc21
C(=Nc1ccc(/C=C/c2ccnc3ccccc23)cc1)c1cc2c3c(c1)CCCN3CCC2
COc1ccc(-c2noc(CSc3nc4ccc(C)cc4[nH]3)n2)cc1
Cc1ccc(-c2nn3c(=O)cc(CN4CCN(C(=O)Nc5cccc(C(F)(F)F)c5)CC4)nc3s2)cc1
O=C(COC(=O)c1ccco1)Nc1ccc(Cl)cn1
Fc1cccc(Cc2c(-c3ccc(Cl)cc3)nc3ccc(Cl)cn23)c1
CCOCCc1nn2c(=O)cc(COC(=O)CNC(=O)c3ccc(C(C)(C)C)cc3)nc2s1
Cc1ccc(NC(=O)C(c2ccccc2)N2CCN(C(=O)c3ccco3)CC2)cc1 (stereo unspecified)
COc1ccc(-c2nnc(SCC(=O)Nc3ccccc3C)o2)cc1OC
CC(C)N(Cc1nnc(-c2ccc(Cl)cc2)o1)C(=O)C1=COCCO1
C[C@H](NC(=O)NCCc1ccccc1)C(=O)O
COc1ccccc1CNCc1ccc(C(=O)O)s1
COc1ccc(-n2c(=O)c3c(c4cc(OC)ccc4n3C)n(Cc3cccc(C)c3)c2=O)cc1
CCN(CC)c1ccc(/C=C/c2c(C)cnc3ccc(C)cc23)cc1
Nc1nonc1C(=O)NCCc1ccccc1
COc1cccc(NC(=O)CSc2nnc(-c3cccnc3)o2)c1
C[C@H](NC(=O)c1ccccc1)C(=O)OCC(=O)c1c[nH]c2ccccc12
Cc1ccccc1CNC(=O)c1ccc(NC(=O)N2CCCCc3ccccc32)cc1
CC1=C(C(=O)OCC2CCCCC2)C(c2c(F)cccc2Cl)CC(=O)N1 (stereo unspecified)
CCOC(=O)c1cc(OC(=O)c2ccccc2Cl)n(-c2ccccc2)n1
Cc1cc(C)c2nc(N3CCC(C(=O)NCCN4CCOCC4)CC3)sc2c1
O=C(NCCC1=CCCCC1)c1ccc2c(c1)N(Cc1ccccc1F)C(=O)c1ccccc1S2(=O)=O
CCOc1ccc(C(O)Cn2c(=N)n(CCN3CCCCC3)c3ccccc32)cc1 (stereo unspecified)
CC(=O)c1cccc(NC(=O)c2nc(-c3ccccc3)n(-c3cccc(C)c3)n2)c1
O=C(CS(=O)(=O)c1cccc2nsnc12)N1CCN(c2cccc(Cl)c2)CC1
Cc1ccc(CNS(=O)(=O)c2ccc(C(=O)N(C)C)s2)cc1
CNc1ccc(-c2nc(-c3ccccc3C)no2)cc1[N+](=O)[O-]

Potency, active:
O=C(Cc1cccc2ccccc12)Nc1ccc2oc(-c3ccccc3)nc2c1 11.2 µM
O=C(NCCC1=CCCCC1)c1ccc(-n2cncn2)cc1 3.16 µM
COc1ccc(NC(=O)Nc2ccc3nsnc3c2)cc1 2.51 µM
N/C(=N\OC(=O)CCC1CCCCC1)c1ccccn1 7.94 µM
Cc1ccnc(NC(=O)c2ccc(NC(=O)c3ccco3)cc2)c1 11.2 µM
Cc1ccsc1/C=C1\SC(N2CCOCC2)=NC1=O 11.2 µM
CC(=O)Oc1ccc(C(=O)Nc2nccs2)cc1 11.2 µM
CCOC(OCC)c1ccc(/C=C\c2nccc(N)n2)cc1 3.16 µM
CC(=O)c1cc(C#N)c(SCC(=O)Nc2nccs2)nc1C 2 µM
COc1ccc(N=Cc2c(O)[nH]c3ccccc23)cc1OC 3.16 µM
Cc1nn2cc(-c3ccc(Cl)cc3)cnc2c1Br 8.91 µM
CCOc1ccc(C(O)Cc2nc3ccccc3n2C)cc1 (stereo unspecified) 12.6 µM
NS(=O)(=O)c1ccc(Nc2nc(-c3ccccc3)cs2)cc1 7.08 µM
COCCN(C(=O)c1ccco1)c1nnc(-c2ccc(OC)cc2)s1 7.08 µM
CCn1nc(C)c(/C=N/NC(=O)Cc2ccc(Cl)cc2)c1C 7.94 µM
Cc1cc(C(=O)NCCc2ccc(Cl)cc2)c(C)o1 8.91 µM
O=C(Nc1ccccc1)c1ccc(NC(=O)c2cccs2)cc1 7.94 µM
CCN(CC)c1ccc(C(=O)OCC(=O)c2ccco2)cc1 8.91 µM
C/C(=N\NC(=O)c1ccc2ccccc2c1)c1cccnc1 10 µM
CC(C)(C)c1ccc(OC2=CS(=O)(=O)c3ccccc32)cc1 12.6 µM
Cn1cccc1C(=O)OCC(=O)c1ccc(Br)s1 8.91 µM
O=C(N/N=C/c1c[nH]c2ccccc12)c1ccccc1O 8.91 µM
Cc1ccccc1-n1c(C)cc(/C=C2\NC(=O)NC2=O)c1C 10 µM
